PubChem BioAssay (Tox21)
Values joined by “and” are separate entries in the source; they are usually repeats but may differ in a detail not shown here. Equal values may be shown once. A number with no mark means an inactive call. Inconclusive results are not listed. Entries that show only a call come without a potency. Active and inactive are the calls of the source. Calls follow the shape of the dose curve; as a rule, active = well fitted curve in the direction sought with a large enough effect in the repeat runs; inconclusive = weak or mixed curves; inactive = no such curve, though single readings can be large; an effect the other way counts as inactive or inconclusive.

How the values were obtained:
[1] = Caspase-3/7 induction in HepG2 cells by small molecules, qHTS assay (AID 1346978); also: nearly all actives have a fitted effect of over 15% in size; also: potency is read from the fitted curve at half-maximal effect
Outline: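 Wild-type HepG2 cells (2,000/well) were settled 5 h at 37 C, 5% CO2, then exposed to compounds in DMSO for 17 h. Caspase-3/7 activity was read by luminescence 30 min after adding Caspase-Glo 3/7 reagent at room temperature.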

[2] = Caspase-3/7 induction in CHO-K1 cells by small molecules, qHTS assay (AID 1346980); also: nearly all actives have a fitted effect of over 15% in size; also: potency is read from the fitted curve at half-maximal effect
Outline: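 Wild-type cells were seeded at 1,500 per well and settled 5 hr at 37 C, 5% CO2, then exposed to DMSO-dissolved compounds for 17 hr. Caspase-Glo 3/7 reagent was added, and luminescence was read after 30min at room temperature.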

[3] = molecular target: Nuclear receptor subfamily 1 group I member 2 (Homo sapiens) (UniProt O75469); test: Human pregnane X receptor (PXR) small molecule agonists, qHTS assay (AID 1346982); also: nearly all actives have a fitted effect of over 35% in size; also: potency is read from the fitted curve at half-maximal effect
Outline: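 We seeded PXR-Luc HepG2 cells in assay medium containing 5% charcoal-stripped FBS, added compounds 5 hr later, incubated 24 hr, and read luminescence with ONE-Glo reagent.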

[4] = Caspase-3/7 induction in HepG2 cells by small molecules, qHTS cell viability counter screen (AID 1346981); also: nearly all actives have a fitted effect of over 30% in size; also: potency is read from the fitted curve at half-maximal effect; as to activity change, negative = cytotoxicity: series mostly up to about 92 µM
Outline: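 Multiplexed with the caspase-3/7 assay: HepG2 cells, 16 hr compound treatment, CellTiter-Fluor viability detection by fluorescence.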

[5] = molecular target: Cytochrome P450 2C19 (Homo sapiens) (UniProt P33261); test: Cytochrome P450 Family 2 Subfamily C Member 19 (CYP2C19) small molecule antagonists: luciferase reporter qHTS assay (AID 1671197); also: nearly all actives have a fitted effect of over 65% in size; also: potency is read from the fitted curve at half-maximal effect; as to activity change, negative = inhibition: series mostly up to about 120 µM
Outline: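 CYP2C19 P450-Glo, 1536-well qHTS. Cpd + enzyme/proluciferin substrate 10 min RT; + NADPH regen, 37C 1 h; stop with luciferin detection reagent, 20 min RT, luminescence (RLU). Pos ctrl ketoconazole.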

[6] = molecular target: Cytochrome P450 2D6 (Homo sapiens) (UniProt P10635); test: Cytochrome P450 Family 2 Subfamily D Member 6 (CYP2D6) small molecule antagonists: luciferase reporter qHTS assay (AID 1671196); also: nearly all actives have a fitted effect of over 50% in size; also: potency is read from the fitted curve at half-maximal effect; as to activity change, negative = inhibition: series mostly up to about 120 µM
Outline: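 Luminescence (RLU), read 20 min after detection reagent, indicated CYP2D6 conversion of proluciferin to luciferin during a 1 h NADPH-dependent reaction at room temperature.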

[7] = molecular target: Nuclear receptor subfamily 1 group I member 2 (Rattus norvegicus) (UniProt Q9R1A7); test: Rat pregnane X receptor (rPXR) activation by small molecules, qHTS assay (AID 1346983); conditions: rPXR luciferase reporter cells, One-Glo luminescence, 24 h; max activation: stronger effect = higher value; also: nearly all actives have a fitted effect of over 20% in size; also: potency is read from the fitted curve at half-maximal effect
Outline: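 Cell-based rPXR luciferase reporter assay, 2,000 cells per well, rested 5hr at 37 C before compound addition in DMSO, then 24 hr at 37 C. One-Glo reagent was added and luminescence read after 30 min at room temperature.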

[8] = Caspase-3/7 induction in CHO-K1 cells by small molecules, qHTS cell viability counter screen (AID 1346979); also: nearly all actives have a fitted effect of over 35% in size; also: potency is read from the fitted curve at half-maximal effect
Outline: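 Wild-type CHO-K1 cells (1,500/well) treated with compound after 5 h plating; after 16 h at 37C, viability read as CellTiter-Fluor fluorescence following 1 h reagent incubation, in the same wells as the caspase read.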

[9] = molecular target: Nuclear receptor subfamily 1 group I member 2 (Homo sapiens) (UniProt O75469); test: CYP3A4 induction through human pregnane X receptor (PXR) by small molecules, qHTS assay (AID 1346984); also: nearly all actives have a fitted effect of over 40% in size
Outline: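 qHTS, concentration-response format: HepG2 DPX-2 line, PXR/CYP3A4-luc. Exposure 24 h, 37C. Substrate Luciferin-IPA 3uM final, 3 h. Detection One-Glo, 30 min RT.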

[10] = molecular target: Nuclear receptor subfamily 1 group I member 2 (Homo sapiens) (UniProt O75469); test: Human pregnane X receptor (PXR) activation by small molecules, qHTS assay (AID 1346985); also: nearly all actives have a fitted effect of over 40% in size; also: potency is read from the fitted curve at half-maximal effect
Outline: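 DPX-2 cells (HepG2 co-transfected with a PXR response element and a CYP3A4-promoter luciferase construct) were seeded at 2,000 per well, rested 5 hr at 37C, then exposed to DMSO-dissolved compounds for 24 hr. Activation was read as luciferase luminescence.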

Nuclear receptor subfamily 1 group I member 2 (Rattus norvegicus), sequence (Q9R1A7 whole entry, looked up): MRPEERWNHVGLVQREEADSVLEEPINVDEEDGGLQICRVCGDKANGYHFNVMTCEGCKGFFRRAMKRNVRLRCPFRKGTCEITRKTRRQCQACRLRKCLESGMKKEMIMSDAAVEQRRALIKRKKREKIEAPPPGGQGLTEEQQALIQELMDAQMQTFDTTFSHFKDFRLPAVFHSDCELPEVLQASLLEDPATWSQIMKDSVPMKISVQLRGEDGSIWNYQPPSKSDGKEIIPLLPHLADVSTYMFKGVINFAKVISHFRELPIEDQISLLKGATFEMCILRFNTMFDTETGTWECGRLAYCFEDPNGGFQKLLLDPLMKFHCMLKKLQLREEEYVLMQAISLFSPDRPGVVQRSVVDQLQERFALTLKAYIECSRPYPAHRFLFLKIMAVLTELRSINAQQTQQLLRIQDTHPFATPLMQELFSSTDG
Cytochrome P450 2C19 (Homo sapiens), sequence (P33261 whole entry, looked up): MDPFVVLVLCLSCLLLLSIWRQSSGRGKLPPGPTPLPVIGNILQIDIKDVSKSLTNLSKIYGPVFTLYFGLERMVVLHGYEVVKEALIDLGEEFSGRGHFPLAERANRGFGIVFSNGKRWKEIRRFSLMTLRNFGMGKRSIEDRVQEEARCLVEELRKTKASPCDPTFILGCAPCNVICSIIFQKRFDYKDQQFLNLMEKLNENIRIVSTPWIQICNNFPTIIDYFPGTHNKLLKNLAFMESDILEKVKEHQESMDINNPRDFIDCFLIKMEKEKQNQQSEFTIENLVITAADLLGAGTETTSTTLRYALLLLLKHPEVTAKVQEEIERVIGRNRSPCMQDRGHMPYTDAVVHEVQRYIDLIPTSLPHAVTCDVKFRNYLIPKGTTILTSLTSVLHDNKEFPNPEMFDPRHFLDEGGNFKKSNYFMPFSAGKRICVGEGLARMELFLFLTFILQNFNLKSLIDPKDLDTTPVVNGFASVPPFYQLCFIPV
Nuclear receptor subfamily 1 group I member 2 (Homo sapiens), sequence (O75469 whole entry, looked up): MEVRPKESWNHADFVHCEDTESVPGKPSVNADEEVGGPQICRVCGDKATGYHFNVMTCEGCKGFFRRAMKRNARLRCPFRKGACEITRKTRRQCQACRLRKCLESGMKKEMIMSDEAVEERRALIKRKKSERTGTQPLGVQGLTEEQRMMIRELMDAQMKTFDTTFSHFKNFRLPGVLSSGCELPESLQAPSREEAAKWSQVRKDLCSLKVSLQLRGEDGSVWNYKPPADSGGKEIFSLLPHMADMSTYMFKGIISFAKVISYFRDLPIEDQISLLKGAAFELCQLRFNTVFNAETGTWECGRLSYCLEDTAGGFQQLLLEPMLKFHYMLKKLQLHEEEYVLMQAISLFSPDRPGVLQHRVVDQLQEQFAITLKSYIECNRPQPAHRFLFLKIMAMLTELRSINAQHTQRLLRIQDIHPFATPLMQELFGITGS
Cytochrome P450 2D6 (Homo sapiens), sequence (P10635 whole entry, looked up): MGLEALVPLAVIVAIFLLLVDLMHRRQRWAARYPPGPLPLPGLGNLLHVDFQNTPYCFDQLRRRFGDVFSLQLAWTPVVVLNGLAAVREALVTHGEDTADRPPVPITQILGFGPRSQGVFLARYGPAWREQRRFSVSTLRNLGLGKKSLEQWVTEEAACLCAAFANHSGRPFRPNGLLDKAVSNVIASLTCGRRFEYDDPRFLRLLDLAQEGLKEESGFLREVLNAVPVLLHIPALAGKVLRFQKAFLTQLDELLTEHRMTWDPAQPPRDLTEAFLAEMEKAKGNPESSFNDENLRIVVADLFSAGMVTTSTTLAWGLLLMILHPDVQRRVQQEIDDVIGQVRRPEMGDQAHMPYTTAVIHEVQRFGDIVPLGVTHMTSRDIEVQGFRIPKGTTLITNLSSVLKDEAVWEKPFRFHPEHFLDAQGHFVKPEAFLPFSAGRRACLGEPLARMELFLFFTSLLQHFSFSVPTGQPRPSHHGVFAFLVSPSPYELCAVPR

With CN(C)CCOC(c1ccccc1)c1ccccc1 (tested in a mixture with another compound) the Potency [1] was “inactive”, the Potency [2] was “inactive” and the Potency [3] was 61.6 µM (active).
With Clc1ccc(C(c2ccccc2Cl)C(Cl)Cl)cc1 (centres undefined) the Potency [1] was “inactive”, the Potency [4] was “inactive” and the Potency [3] was 10.9 µM (active). For the same molecule, the Potency [5] was 1.59 µM (active) and 776 nM (active).
For CCC(C)(C)c1cc(O)c(C(C)(C)CC)cc1O, the Potency [1] was “inactive”, the Potency [2] was “inactive” and the Potency [3] was 30.6 µM (active). For the same molecule, the Potency [5] was 31.7 µM (active).
With CC(C)OC(=O)c1cc(C(=O)OC(C)C)cc([N+](=O)[O-])c1 the Potency [1] was “inactive”, the Potency [3] was 19.8 µM (active) and the Potency [6] was 6.87 µM (active). The Potency [5] was 0.0816 µM (active).
With C[n+]1c2cc(N)ccc2cc2ccc(N)cc21 (tested in a mixture with another compound) the Potency [1] was 9.44 µM (active), the Potency [2] was “inactive” and the max activation [7] was -10.5%. The Potency [6] was 15.5 µM (active) and the Potency [5] was 38.9 µM (active).
With COC(=O)CC#N the Potency [1] was “inactive”, the Potency [4] was “inactive” and the Potency [3] was “inactive”.
In the case of O=Cc1ccc(F)cc1, the Potency [1] was “inactive”, the Potency [2] was “inactive” and the Potency [4] was “inactive”. The Potency [6] was 35.6 µM (active) and the Potency [5] was “inactive”.
In the case of CCCCCCC(C)Nc1ccc(Nc2ccccc2)cc1 (centres undefined), the Potency [1] was “inactive”, the Potency [2] was “inactive” and the Potency [3] was 21.7 µM (active). The Potency [6] was 28.3 µM (active) and the Potency [5] was 5.03 µM (active).
With C1CC(COCC2CO2)CCC1COCC1CO1 (centres undefined) the Potency [1] was “inactive”, the Potency [2] was “inactive” and the Potency [4] was “inactive”. The Potency [6] was “inactive”.
In the case of Cc1cc(=O)[nH]c(=O)[nH]1, the Potency [8] was “inactive”, the Potency [2] was “inactive” and the Potency [4] was “inactive”. The Potency [3] was “inactive”, the Potency [6] was “inactive” and the Potency [5] was “inactive”.
For CN(C)c1ccc(N=Nc2ccccc2C(=O)O)cc1, the Potency [8] was 9.69 µM (active), the Potency [2] was “inactive” and the Potency [4] was 54.5 µM (active). For the same molecule, the Potency [3] was 21.7 µM (active), the Potency [6] was 39.9 µM (active) and the Potency [5] was 35.6 µM (active).
For CCCCCCOc1ccc(O)cc1, the Potency [8] was 61.1 µM (active), the Potency [2] was “inactive” and the Potency [3] was 48.6 µM (active). For the same molecule, the Potency [5] was 20 µM (active).
In the case of Cc1cccc(C)c1NC(=O)CN1CCN(CCCC(c2ccc(F)cc2)c2ccc(F)cc2)CC1, the Potency [8] was 29.8 µM (active), the Potency [4] was 21.1 µM (active) and the Potency [3] was “inactive”. The max activation [7] was 3.4%, the Potency [9] was “inactive” and the Potency [10] was “inactive”. For the same molecule, the Potency [6] was 2.45 µM (active) and the Potency [5] was 43.6 µM (active).
For ClC/C=C\CCl, the Potency [8] was “inactive”, the Potency [2] was “inactive” and the Potency [4] was “inactive”. The Potency [5] was 33.1 µM (active).
With COc1ccccc1OCCNCC(O)COc1cccc2[nH]c3ccccc3c12 (centres undefined) the Potency [8] was 29.8 µM (active), the Potency [2] was “inactive” and the Potency [3] was 8.41 µM (active). For the same molecule, the max activation [7] was 7.65%, the Potency [10] was 22.4 µM (active) and the Potency [6] was 1.55 µM (active). For the same molecule, the Potency [5] was 5.49 µM (active).
In the case of CC(C)c1ccccc1N, the Potency [8] was “inactive”, the Potency [2] was “inactive” and the Potency [4] was “inactive”. The Potency [3] was 61.1 µM (active) and the Potency [5] was 39.9 µM (active).
With SCCCCCCCCS the Potency [8] was “inactive”, the Potency [2] was “inactive” and the Potency [3] was “inactive”. The Potency [6] was “inactive” and the Potency [5] was “inactive”.
In the case of O=C1NCN(c2ccccc2)C12CCN(CCCC(c1ccc(F)cc1)c1ccc(F)cc1)CC2, the Potency [8] was 33.5 µM (active), the Potency [4] was 26.6 µM (active) and the Potency [3] was “inactive”.
In the case of NCCCCCCNCCCCCCN, the Potency [8] was “inactive”, the Potency [2] was “inactive” and the Potency [4] was “inactive”. The Potency [3] was “inactive”, the Potency [6] was 4.94 µM (active) and the Potency [5] was “inactive”.
With c1cc[nH]c1 the Potency [8] was “inactive”, the Potency [2] was “inactive” and the Potency [4] was “inactive”. For the same molecule, the Potency [3] was “inactive” and the Potency [5] was “inactive”.
For CC(C)N=C(N)/N=C(\N)Nc1ccc(Cl)cc1, the Potency [8] was 11.9 µM (active), the Potency [2] was “inactive” and the Potency [4] was “inactive”. The Potency [3] was “inactive”, the max activation [7] was -16.8% and the Potency [9] was “inactive”. The Potency [10] was “inactive”, the Potency [6] was 5.49 µM (active) and the Potency [5] was 15.5 µM (active).
With CCC(=O)CC(C)CC (centres undefined) the activity change, negative = cytotoxicity [8] was 4.19% [at 0.349 µM], the caspase-3/7 activation [2] was 0.142% [at 0.349 µM] and the activity change, negative = cytotoxicity [4] was 6.32% [at 0.349 µM]. It also gave an activation [3] of 2.33% [at 0.349 µM] and an activity change, negative = inhibition [5] of -5.38% [at 0.435 µM].
With O=C1Nc2ccc(Cl)cc2[C@@](C#CC2CC2)(C(F)(F)F)O1 the Potency [8] was 21.1 µM (active), the Potency [2] was “inactive” and the Potency [7] was 28.2 µM (active). The Potency [6] was “inactive” and the Potency [5] was 11 µM (active).
For Cc1nc(Nc2ncc(C(=O)Nc3c(C)cccc3Cl)s2)cc(N2CCN(CCO)CC2)n1, the Potency [8] was 13.3 µM (active), the Potency [2] was “inactive” and the Potency [4] was 18.8 µM (active). The Potency [3] was 1.06 µM (active), the Potency [9] was “inactive” and the Potency [6] was “inactive”.
For CCCCCCCC(C)=O, the Potency [8] was “inactive”, the Potency [2] was “inactive” and the Potency [4] was “inactive”. The Potency [3] was “inactive”, the Potency [6] was “inactive” and the Potency [5] was “inactive”.
With O=S(O)O the activity change, negative = cytotoxicity [8] was 9.18% [at 19 µM], the caspase-3/7 activation [2] was 0.497% [at 19 µM] and the activity change, negative = cytotoxicity [4] was -4.78% [at 19 µM]. It also gave an activation [3] of 8.59% [at 19 µM], an activity change, negative = inhibition [6] of -20.2% [at 23.6 µM] and an activity change, negative = inhibition [5] of 0.673% [at 23.6 µM].
In the case of CC=O, the Potency [8] was 4.03 µM (active), the Potency [4] was “inactive” and the Potency [3] was 4.53 µM (active). For the same molecule, the Potency [6] was 8.34 µM (active).
With N#CSCSc1nc2ccccc2s1 the Potency [8] was 17.2 µM (active), the Potency [2] was 6.86 µM (active) and the Potency [3] was 7.7 µM (active). For the same molecule, the Potency [6] was 10 µM (active) and the Potency [5] was 39.9 µM (active).
With CCCCCCCOC(=O)c1ccccc1C(=O)OCCCCCCC the Potency [8] was “inactive”, the Potency [2] was “inactive” and the Potency [4] was “inactive”. For the same molecule, the Potency [3] was “inactive”, the Potency [6] was “inactive” and the Potency [5] was 39.9 µM (active).
With CNC(=O)c1cc(Oc2ccc(NC(=O)Nc3ccc(Cl)c(C(F)(F)F)c3)cc2)ccn1 the Potency [8] was 26.6 µM (active), the Potency [2] was “inactive” and the Potency [3] was “inactive”. For the same molecule, the max activation [7] was -24.5%, the Potency [10] was “inactive” and the Potency [5] was 27.5 µM (active).
